Source: PubChem BioAssay (NCI)
Compounds without any hit were thinned out: in the full panel of roughly 79,000, 15% have a hit. No stated cut-off is given here; in the data, active means growth inhibition above about 70%; inactive means the rest.

Tests used:
[1] = NCI Yeast Anticancer Drug Screen. Data for the rad50 strain (AID 155);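 further: 0% = growth of vehicle-only cultures of the same strain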; details: S. cerevisiae rad50 strain growth inhibition; at 50.0 µM; hits give high values
In short: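 Vehicle-treated cultures provide the reference for the growth inhibition reported for compound-exposed, repair-deficient yeast.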

[2] = NCI Yeast Anticancer Drug Screen. Data for the mec2-1 strain (AID 157); details: S. cerevisiae mec2-1 strain, at 50.0 µM, hits give high values
In short: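 Yeast mec2-1 mutant treated with compound. Readout: growth inhibition vs vehicle controls.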

[3] = NCI Yeast Anticancer Drug Screen. Data for the sgs1 mgt1 strain (AID 161);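 further: 0% = growth of cultures given vehicle only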; details: S. cerevisiae sgs1 mgt1 strain, at 50.0 µM, hits give high values
In short: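 Mutant yeast exposed to compound; growth scored against vehicle-only wells.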

[4] = NCI Yeast Anticancer Drug Screen. Data for the cln2 rad14 strain (AID 165);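 further: 0% = growth equal to vehicle treated cultures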; details: S. cerevisiae cln2 rad14 strain, at 50.0 µM, hits give high values
In short: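 cln2 rad14 yeast strain; compound exposure; growth inhibition read vs vehicle controls.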

[5] = NCI Yeast Anticancer Drug Screen. Data for the bub3 strain (AID 167); details: S. cerevisiae bub3 mutant strain, at 50.0 µM, hits give high values
In short: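 Mutant yeast screening strain plus compound; vehicle-treated cultures serve as the 0% inhibition reference.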

[6] = NCI Yeast Anticancer Drug Screen. Data for the mlh1 rad18 strain (AID 175); details: S. cerevisiae mlh1 rad18 strain growth inhibition; at 50.0 µM; hits give high values
In short: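 Yeast w/ defined DNA-repair lesions; compound exposure; growth vs vehicle controls → % inhibition.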

Measured: growth inhibition

Cc1c([N+](=O)[O-])ccc2c(NCCCN(C)C)ccnc12
inactive: [1] -2.5% | [2] -5.65% | [3] -5.35% | [4] -6.4% | [5] -14.3% | [6] -36.4%

COC(=O)/C(C#N)=C\n1c(=S)[nH]c2ccccc21
inactive: [1] -14.2% | [2] 2.55% | [3] -16.4% | [4] 17.4% | [5] -4.9% | [6] -8.35%

COc1ccc(C=Nc2ccc(Cl)cc2)cc1
inactive: [1] -11.5% | [2] -25.2% | [3] 4.45% | [4] -18.7% | [5] 2.55% | [6] 3.55%

C/C(=N\NC(C)(C)C)c1sc(-c2nc(C)c(/C(C)=N/NC(C)(C)C)s2)nc1C
inactive: [1] 46.5% | [2] 3.9% | [3] -7.5% | [4] -20.6% | [5] 22.1% | [6] 21.8%

O=C(CCl)NCCc1ccccc1
inactive: [1] 17.5% | [2] 5.6% | [3] -0.4% | [4] 12.8% | [5] 24.8% | [6] 1.1%

CCCCCCCCCCOc1ccc(C2=C(c3ccccc3)C(=O)C(c3ccccc3)=C2c2ccccc2)cc1
inactive: [1] 25.3% | [2] 10.4% | [3] 17.4% | [4] 14.9% | [5] -5.3% | [6] 3.6%

CN(C)CCO[Si](C)(c1ccccc1)c1ccc(F)cc1 (centres undefined)
inactive: [1] 16.6% | [2] -7.95% | [3] 20.6% | [4] -10.1% | [5] 11.8% | [6] 3.95%

Cc1cc(S(=O)(=O)Nc2n[nH]c(Nc3ccccc3)n2)c(SSc2cc(Cl)c(C)cc2S(=O)(=O)Nc2n[nH]c(Nc3ccccc3)n2)cc1Cl
inactive: [1] 12.2% | [2] 37.8% | [3] 4.95% | [4] 11.9% | [5] 12% | [6] 18.2%

C/C=C(\c1ccccc1)N1CCOCC1
inactive: [1] 17.9% | [2] -9.15% | [3] -8.6% | [4] -37.5% | [5] 7.1% | [6] 5.25%

CN1NC2(CCCCC2)ON=C1c1ccccc1
inactive: [1] 5.35% | [2] -5.5% | [3] 11.1% | [4] 7.9% | [5] -6.35% | [6] 10.7%

CCOC(=O)c1cc(N)c(C(=O)OCC)cc1N
inactive: [1] 4.15% | [2] -16.5% | [3] -1.3% | [4] 3.6% | [5] 8.65% | [6] 10.3%

Cc1cc(OC(C)C)cc(C)c1C(=O)OCC(C)CN1CCCC1 (centres undefined)
inactive: [1] 1.9% | [2] -16.8% | [3] 5.4% | [4] -15.1% | [5] -8.5% | [6] -18.2%

O=Cc1ccc(O)c(C(=O)O)c1
inactive: [1] 8.6% | [2] 5.8% | [3] 15.3% | [4] 21.1% | [5] 21.1% | [6] 2%

CC(C)CC1N=C(OCc2ccccc2)OC1=O (centres undefined)
inactive: [1] -16.6% | [2] -79.5% | [3] -20.4% | [4] -15.7% | [5] 5.25% | [6] -14.2%

O=C(O)C(c1cccs1)C1(O)CCCCC1 (centres undefined)
inactive: [1] -0.75% | [2] -7.2% | [3] -2.25% | [4] -1.65% | [5] -2.5% | [6] -5.3%

CCOc1c(Cc2ccccc2)c(=O)n2c3ccccc3n3c(=O)n(C)c(=O)c1c23
inactive: [1] -5.8% | [2] -22.4% | [3] -54.2% | [4] 11.8% | [5] -12.8% | [6] -25%

CCOc1ncnc2ccc(Cl)c(I)c12
inactive: [1] 12.2% | [2] 0.55% | [3] 24.6% | [4] 10.2% | [5] 35.9% | [6] 16.7%

O=c1nc(NCCc2c[nH]c3ccccc23)ccn1C1OC(CO)C(O)C1O (centres undefined)
inactive: [1] 19.1% | [2] 4.5% | [3] 2.35% | [4] 15.1% | [5] -1.45% | [6] 7.25%

O=C(N[C@H](CO)[C@H](O)c1ccc([N+](=O)[O-])cc1)C(Cl)Cl
inactive: [1] 25.2% | [2] -4.05% | [3] 28.9% | [4] 9.55% | [5] 35.6% | [6] 10.7%
